Candida biofilm: kills Candida albicans biofilms | C. albicans biofilm + clotrimazole, Alamar Blue | AID 834 | inhibition, % at 6 µM | actives 0.14% (n = 85,000);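 active = inhibition above 20%; inactive = inhibition below 20%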;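 also: preformed 24 hr biofilms exposed to compound for 48 hr; 0% = biofilm without compound and 100% = blank killed by clotrimazole plus chlorhexidine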
ERb coact inh: blocks coactivator binding to human estrogen receptor beta. Q92731. TR-FRET ER-beta LBD / SRC1-Cy5 peptide binding; receptor agonist-loaded with 1 µM estradiol. inhibition, % at 25.6 µM. actives 1.3% (n = 86,000). AID 633;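 active = compounds whose percent inhibition of the receptor-coactivator binding signal exceeds about 50% in the single-dose screen, limit read from the data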;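 also: 0% = receptor plus peptide wells without compound and 100% = peptide-only wells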
ERa coact inh: ER-alpha (human) coactivator binding inhibition. P03372. TR-FRET ER-alpha LBD / SRC-1 peptide, estradiol-bound. inhibition, % at 25.6 µM. actives 1.7% (n = 86,000); in the data active = inhibition above about 50%;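 also: 0% = receptor plus peptide control and 100% = peptide only without receptor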
Smad3 inh: Smad3 (human) transcription factor binding inhibition; AID 630; P84022; actives 0.29% (n = 88,000); inhibition, % at 25 µM; TR-FRET Smad3/Dy647-FoxH1 peptide binding, europium anti-His;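 active = compounds that reduce the energy-transfer binding signal between the protein and its labelled peptide by more than half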;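 also: 0% = Smad3 plus labelled peptide maximal FRET and 100% = peptide-only background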
Target sequence (P84022 whole entry, looked up): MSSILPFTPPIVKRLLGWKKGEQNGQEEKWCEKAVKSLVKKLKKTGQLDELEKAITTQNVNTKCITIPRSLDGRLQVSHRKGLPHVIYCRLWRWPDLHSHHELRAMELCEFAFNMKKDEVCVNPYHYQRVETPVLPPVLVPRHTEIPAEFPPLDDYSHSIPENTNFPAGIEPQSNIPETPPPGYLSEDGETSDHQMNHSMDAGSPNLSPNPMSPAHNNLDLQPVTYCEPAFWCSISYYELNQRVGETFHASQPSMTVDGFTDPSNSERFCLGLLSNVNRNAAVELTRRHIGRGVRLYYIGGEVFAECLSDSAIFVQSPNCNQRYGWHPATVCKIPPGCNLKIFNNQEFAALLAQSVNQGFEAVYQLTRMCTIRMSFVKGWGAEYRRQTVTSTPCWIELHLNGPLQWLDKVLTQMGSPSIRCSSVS
ERa SRC1 pot: ER-alpha (human) coactivator binding potentiation; P03372; TR-FRET ERalpha-LBD/SRC-Cy5 coactivator binding, 2 h; 100 = basal binding, no effect; coactivator binding (% of control), % at 25.6 µM; actives 1.3% (n = 86,000); AID 639; in the data active = activity above about 200%;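 also: binding measured in presence of low estradiol as agonist stimulus; 0% = peptide alone without receptor and 100% = receptor with peptide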
* = called active by the depositor; x = no result given; [ ] = remark or other dose. An excerpt weighted towards active compounds, which were near 3.8% of everything screened.

SMILES | Candida biofilm | ERb coact inh | ERa coact inh | Smad3 inh | ERa SRC1 pot
Cc1ccc(OCC(=O)Nc2ccc3c(c2)nc2n3CCOC2)cc1 | -3 | -4 | 4 | 7 | 166
O=C(CSCc1cccc(Cl)c1)N1CCN(Cc2ccc3c(c2)OCO3)CC1 | 6 | -5 | -1 | -3 | 107
Cc1[nH]n(-c2ccccc2)c(=O)c1Sc1ccc(Cl)cc1 | 3 | 81* | 39 | -12 | 72
Cc1cc(OCc2nc(N)nc(N)c2-c2ccc(Cl)c(Cl)c2)ccc1[N+](=O)[O-] | x | x | x | 56* | x
CC(C)(C)NC(=O)c1cccc(NC(=O)c2ccc(NC(=O)c3ccco3)cc2)c1 | 6 | 6 | 11 | 8 | 95
O=C(N/N=C/c1cccc(O)c1)c1ccncc1 | x | x | x | -1 | x
COc1cc(C(=O)Nc2sc3c(c2C(=O)NCc2ccco2)CCCC3)cc(OC)c1OC | 2 | -9 | -14 | 4 | 125
Cc1cc(C)c(NC(=O)COc2ccccc2C(=O)Nc2ccc3c(c2)oc2ccccc23)c(C)c1 | -1 | 8 | -5 | -6 | 113
COC(=O)[C@H]1[C@@H]2C[C@H]3c4[nH]c5ccccc5c4CCN3C[C@H]2CC[C@@H]1OS(=O)(=O)O | x | x | x | 20 | x
CCc1nc2oc3cc(OC)ccc3c(=O)c2c(=O)n1Cc1ccco1 | 7 | 59* | 37 | 3 | 78
CN(C)CCNCCN | x | x | x | 5 | x
Cn1c(Cc2ccccc2)nnc1SCC(=O)c1cccs1 | 4 | -7 | 57* | -24 | 91
CC(CO)(CO)Nc1ncnc2ccccc12 | x | x | x | 1 | x
O=c1oc2ccccc2cc1-c1nnc(-c2cccc(Br)c2)o1 | 9 | 35 | 76*[fluorescence artefact?] | -17 | 72
CSc1nnc2c3cc(C)ccc3n(Cc3ccccc3)c2n1 | 0 | 54*[fluorescence artefact?] | 68*[fluorescence artefact?] | -23 | 105
COC(=O)/C(=C\Nc1ccc(Cl)c2ccccc12)c1ncc(C(F)(F)F)cc1Cl | -2 | 14 | 55* | 5 | 107
CCc1nc(Nc2ccc(N3CCN(C(C)=O)CC3)cc2)c2oc3ccccc3c2n1 | 2 | 61*[fluorescence artefact?] | 33 | -5 | 54
COc1ccccc1NC(=O)Oc1ccc(NC(=O)c2ccco2)cc1 | 9 | 66*[fluorescence artefact?] | 60*[fluorescence artefact?] | 9 | 81
CC(=O)OC1c2ccccc2C(=O)N1Cc1ccccc1 (centres undefined) | -2 | 3 | -4 | 4 | 88
COc1cccc(N(C(C)=O)c2nc(C)cc(C)c2C#N)c1 | 11 | 94*[fluorescence artefact?] | 5 | -6 | 99
C[C@]1(c2ccccc2)O[C@@H]2C[C@H]3[C@@H]4CCC5=CC(=O)C=C[C@@]5(C)[C@@]4(F)[C@H](O)C[C@]3(C)[C@]2(C(=O)CO)O1 | x | x | x | 4 | x
CCn1cc(C(=O)Nc2cccc(C(=O)OC)c2)c(=O)c2ccc(C)nc21 | 3 | -3 | -5 | -14 | 154
CCC(Sc1nc2cc3c(cc2c(=O)n1Cc1ccco1)OCO3)C(=O)Nc1ccccc1OC (centres undefined) | 0 | 32 | 88*[fluorescence artefact?] | 5 | 144
O=C(Nc1nc(-c2cccs2)cs1)c1ccc(S(=O)(=O)N2CCCCC2)cc1 | 13 | -4 | -2 | -7 | 235*
CN1C(=O)C2(N=c3ccccc3=N2)c2ccccc21 | 2 | 91*[fluorescence artefact?] | -3 | 1 | 142
SMILES | Candida biofilm | ERb coact inh | ERa coact inh | Smad3 inh | ERa SRC1 pot
CC1Cc2ccccc2N1C(=O)CSc1nc2cc3c(cc2cc1C#N)OCO3 (centres undefined) | x | 23 | 24 | 5 | 298*[fluorescence artefact?]
CC(=O)NCCn1c(SCc2ccc(C)cc2C)nc2ccccc2c1=O | -1 | -1 | 1 | 7 | 103
Cc1nc(N)sc1-c1csc(Nc2ccccc2)n1 | 6 | 7 | 6 | -5 | 59
CCCS(=O)(=O)O | x | x | x | 0 | x
O=C(Nc1ccc2c(c1)Cc1ccccc1-2)[C@@H]1[C@H](C(=O)O)[C@]2(Cl)C(Cl)=C(Cl)[C@@]1(Cl)C2(Cl)Cl | x | x | x | -8 | x
CCc1cccc(NC(=O)Cn2c(=O)oc3cc(S(=O)(=O)N4CCOCC4)ccc32)c1 | 12 | 19 | 8 | -18 | 106
CN(C)CCOC(=O)c1ccc(N)cc1 | x | x | x | 25 | x
Cc1cccc(-n2c(SCCC(=O)O)nnc2-c2cccs2)c1C | 8 | 50* | 0 | 9 | 93
Cc1ccc(Cn2c(=N)c(C(=O)NCc3ccco3)cc3c(=O)n4ccccc4nc32)cc1 | 2 | 56*[fluorescence artefact?] | 83*[fluorescence artefact?] | 19 | 15
COCCCN1C(=O)C(=O)/C(=C(/O)c2ccc3c(c2)OCCO3)C1c1ccc(C(=O)OC)cc1 (centres undefined) | 7 | 80*[fluorescence artefact?] | 77*[fluorescence artefact?] | 28 | 68
COc1ccccc1NC(=O)NCCN1C(=O)C2C3C=CC(C3)C2C1=O (centres undefined) | 3 | -8 | -3 | 14 | 144
CN1CCC(n2[nH]c(-c3ccccc3)c(Cc3ccccc3)c2=O)CC1 | x | x | x | 30 | x
COC(=O)c1cc2nc(-c3ccccc3)cc(C)n2n1 | 0 | 22 | 11 | -12 | 94
C[C@@H](N=C(N)N)C(=O)O | x | x | x | -5 | x
CCc1nnc(NC(=O)CSc2nc(-c3ccc(OC)cc3)ns2)s1 | -3 | -9 | -2 | 6 | 145
CCOC(=O)c1sc(C)c2c(=O)n(CC(=O)c3ccc(Br)cc3)nnc12 | 1 | 59*[fluorescence artefact?] | -2 | 0 | 112
COc1ccc(C(=O)c2coc3ccc(O)c(CN4CCCC4)c23)cc1 | 11 | -9 | 7 | 11 | 98
Cc1cc(Br)c2c(c1)=C(c1sc(N3CCCCCC3)nc1O)C(=O)N=2 | -6 | 50 | 74*[fluorescence artefact?] | 8 | 179
C=CCn1c(SCC(=O)Nc2ccc3c(c2)OCO3)nc2ccccc2c1=O | 0 | 98*[fluorescence artefact?] | -1 | 6 | 105
Cc1cc(NC(=O)COc2cccc3cccnc23)no1 | -1 | 50*[fluorescence artefact?] | 64*[fluorescence artefact?] | -7 | 52
Cc1cc(C)n(CCc2nc3c4ccccc4nc(SCc4ccc(C#N)cc4)n3n2)n1 | 4 | 33 | 59*[fluorescence artefact?] | -7 | 95
NC(=O)[C@H]1CCCN1Cc1ccc2c(c1)OCO2 | x | x | x | 6 | x
O=C(Nc1ccc(C(F)(F)F)cc1)C1CC(=O)N(c2ccc3c(c2)OCCO3)C1 (centres undefined) | 3 | 15 | 14 | 3 | 99
CCN(CC)S(=O)(=O)c1ccc(Nc2nc3ccccc3n3nnnc23)cc1 | 5 | 37 | 85*[fluorescence artefact?] | -4 | 78
Cc1sc2ncnc(SCC#N)c2c1C | 7 | 48 | 76*[fluorescence artefact?] | 4 | 97
SMILES | Candida biofilm | ERb coact inh | ERa coact inh | Smad3 inh | ERa SRC1 pot
Nc1cc(-c2nn[nH]n2)ccc1F | 13 | 60*[fluorescence artefact?] | 43 | 9 | 59
Cc1ccc(OCCOCCn2ccnc2)c(Br)c1 | -3 | 1 | -10 | 1 | 96
NC(=O)CSc1nnc(Cc2csc(Nc3ccccc3)n2)n1Cc1ccccc1 | 10 | 0 | -2 | 86* | 111
CSCCC1NC(=O)NC1=O (centres undefined) | x | -3 | 62* | 4 | 94
CN(C)CC(CN(C)C)c1ccccn1 | x | x | x | 0 | x
C/C(N)=C(/C#N)C(=O)CSc1nnc(Nc2ccccc2C)s1 | -2 | 65* | 51*[fluorescence artefact?] | -7 | 42
Cc1cccc(NC(=O)c2cc(N3CCOCC3)nc3ccccc23)c1 | 6 | 7 | -2 | -4 | 78

Assay outcomes (PubChem)
